# PI4K2A inh = blocks human PI4K2A kinase activity; Q9BTU6; purified PI4K2A, ADP-Glo luminescence, 1 h; active compounds read low; activity change, negative = inhibition, % at 76.9 µM; hit rate 0.13% among 420,000; AID 1346378; in the data active means activity change below about -50%; inconclusive means mostly about -30% to -49%
#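 In this quantitative HTS, ADP production by PI4K2A was quantified luminescently after 1 h at ambient temperature; 100 microM adenosine served as plate-quality control.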
# Tb PFK block = inhibitors of T. brucei phosphofructokinase. O15648. T. brucei PFK, ADP-Glo luminescence. Potency, µM (doses to about 57.5 µM), most hits filed as inhibitors. hit rate 0.17% among 330,000; further: nearly all actives have a fitted effect of over 60% in size
#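 In TEA buffer at pH 8.0 with 5 mM MgCl2, enzyme (1.25 nM) converted F6P (0.5 mM) and ATP (0.1 mM) for 45 min at room temperature. ADP product was read by luciferase luminescence.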
# PI5P4Ka inh = PI5P4K alpha (human) kinase inhibition; P48426; PI5P4Kalpha enzyme, ADP-Glo luminescence, 60 min; active compounds read low; max response, %; hit rate 1.2% among 330,000; AID 652105; active means max response of -50% or lower; inconclusive means between -30% and -50%; inactive means -30% or higher; further: value at the top dose of about 77 µM
# Target sequence (P48426 whole entry, looked up): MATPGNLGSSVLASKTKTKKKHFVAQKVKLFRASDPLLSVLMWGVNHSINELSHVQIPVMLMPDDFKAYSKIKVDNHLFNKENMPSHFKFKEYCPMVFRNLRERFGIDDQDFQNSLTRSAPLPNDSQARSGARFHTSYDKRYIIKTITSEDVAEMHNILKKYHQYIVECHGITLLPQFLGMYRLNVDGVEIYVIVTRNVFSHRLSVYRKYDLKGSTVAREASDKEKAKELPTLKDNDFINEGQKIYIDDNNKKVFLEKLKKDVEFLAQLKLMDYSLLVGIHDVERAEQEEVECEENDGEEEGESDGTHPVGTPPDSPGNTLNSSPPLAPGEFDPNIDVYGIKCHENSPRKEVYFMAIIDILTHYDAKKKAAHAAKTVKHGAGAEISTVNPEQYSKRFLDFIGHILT
#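 Human PI5P4Kalpha with substrate in 0.038 M HEPES pH 7.4, 0.28 mM EGTA, 0.1% CHAPS, 5% DMSO; reaction started with 5 microM ATP (final), 60 min at room temperature. ADP formed read by ADP-Glo luminescence.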
# PGK inhibitor = T. brucei PGK inhibition; P07378; Potency, µM (series often up to 57.5 µM), actives largely listed as inhibitors; PGK/GAPDH coupled, Kinase-Glo luminescence, 60 min; hit rate 0.043% among 380,000; further: nearly all actives have a fitted effect of over 60% in size
#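 Recombinant glycosomal PGK reaction used 1,3-bisphosphoglycerate generated in-well by GAPDH (100nM final) in 100mM TEA pH 7.6, 5mM MgCl2, 0.01% Tween-20. After 60 minutes at room temperature, ATP was read by Kinase-Glo Plus luminescence end-point.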
# Pin1 inhibitor = inhibitors of human Pin1; Q13526; Pin1 FP peptide displacement, HiFluor488, 10 min; Potency, µM (top dose mostly 115 µM), most hits filed as inhibitors; hit rate 0.009% among 390,000; AID 504891; active means well fitted inhibition curve with a large enough effect in the polarisation, with a control signal flat, not every such curve was filed as active; inconclusive means small, poorly fitted or top-dose-only effect, or effect the other way, or a change in a side signal; inactive means no such curve, though single readings can be large or run the other way; the % refers to the polarisation
# Target sequence (Q13526 whole entry, looked up): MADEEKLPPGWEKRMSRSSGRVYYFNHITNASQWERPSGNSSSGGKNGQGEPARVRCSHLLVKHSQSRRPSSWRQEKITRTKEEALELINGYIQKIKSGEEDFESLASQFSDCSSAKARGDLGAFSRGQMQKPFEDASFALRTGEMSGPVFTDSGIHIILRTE
# A number is an active result; 0 = inactive; ? = inconclusive; - = not tested or not shown. Shown is part of a subset that was picked to be rich in hits. Unless noted, the call rests on the fitted dose curve; in most records, active means well fitted curve in the direction sought with a large enough effect; inconclusive means small, poorly fitted or top-dose-only effect, or another doubt; inactive means no such curve, though single readings can be large; an effect the other way counts as inactive or inconclusive.
SMILES,PI4K2A inh,Tb PFK block,PI5P4Ka inh,PGK inhibitor,Pin1 inhibitor
CCCCC1Cc2[nH][nH]c(=O)c2C(c2ccc(Cl)cc2)O1 (stereo not given),0,-,0,-,-
CC1=NN(c2cccc(Cl)c2)C(=O)C1,-60,0,0,0,0
O=C(NC(NC(=S)Nc1ccccc1C(=O)O)C(Cl)(Cl)Cl)c1ccccc1 (stereo not given),0,0,-58,0,0
NS(=O)(=O)c1ccc(N=Nc2c(O)ccc3ccccc23)cc1,0,0,0,0,?
CCCCCC/C(C)=C1/SC(=S)NC1=O,0,0,-71,0,0
COc1ccc(OC)c(-c2cc(C(=O)Nc3c(C)nn(Cc4ccccc4)c3C)no2)c1,-54,0,-,0,0
CCOc1ccccc1/C=N/NC(=O)c1cccc(S(=O)(=O)N(CC)CC)c1,0,0,0,0,0
O=C(CSc1nc2[nH]c(=O)cc(O)c2s1)Nc1cccc(Br)c1,0,0,?,0,0
C#CCOCCOCCOCCNc1nc(N2CCN(C(=O)CCCCCCCCCCNC(=O)[C@H](CCCCN)n3cc(C)nn3)CC2)nc(N2CCN(C(=O)CCCCCCCCCCNC(=O)[C@H](CCCCN)n3cc(CCCC(=O)O)nn3)CC2)n1,0,0,-54,0,0
COc1cccc2nc3cc(C)c(C)cc3nc12,-75,?,?,0,0
O=C(NC(NC(=S)Nc1ccccc1C(=O)O)C(Cl)(Cl)Cl)c1ccco1 (stereo not given),0,0,0,0,0
O=C(COC(=O)c1ccc(NS(=O)(=O)c2cccs2)cc1O)NCc1ccccc1,0,0,?,0,0
Cc1c(-c2ccc(F)cc2)nc(N)c(C#N)c1-c1ccco1,0,0,0,0,?
O=C1C(=Cc2ccc(Br)o2)C(=O)c2ccccc21,0,?,-85,7.9µM,3µM
Cc1ccc(S(=O)(=O)N2CCOCC2)cc1NC(=O)CSc1nc2ccccc2c(=O)n1Cc1ccccc1,0,0,0,0,0
Cc1cc(/C=N/NC(=O)C(O)(c2ccccc2)c2ccccc2)c(C)n1-c1cccc(C(=O)O)c1,0,0,-51,0,?
COc1ccc2ccccc2c1C(=O)/C=C\c1ccoc1,0,0,-53,0,0
CCc1ccc(Nc2nnc(SCC(=O)Nc3sccc3C(N)=O)s2)cc1,0,0,0,0,0
CNC(=O)c1cnn2c(C)cc(C)nc12,-,-,-,-,0
Cc1cc(/C=C(/C#N)c2nc3ccccc3[nH]2)c(C)n1-c1cc(C(=O)O)cc(C(=O)O)c1,0,0,-79,?,?
O=C1C(Cl)=C(NC(=O)c2ccccc2)C(=O)C(Cl)=C1NC(=O)c1ccccc1,0,?,-84,0,0
O=C1NC(=O)/C(=C/c2ccccc2OCc2ccccc2)S1,0,0,0,0,0
CC(=O)Nc1ccccc1OC1=N[S+](=O)([O-])c2ccccc21,-,-,-,-,0
Cc1coc2ccccc2c1=O,0,-,-,-,-
Cc1ccc(/C=C/C(=O)NCCc2ccccc2)o1,0,0,-60,0,0
SMILES,PI4K2A inh,Tb PFK block,PI5P4Ka inh,PGK inhibitor,Pin1 inhibitor
CN1CCc2sc(NC(=O)Cc3ccccc3)c(C(=O)Nc3ccc(Cl)cc3)c2C1,-,-,-,-,0
COc1ccc(C=O)cc1CSc1ccccn1,0,0,0,0,0
O=S(=O)(NCCNc1nc(-c2ccco2)nc2ccccc12)c1ccccc1,-,-,-,-,0
NC(=O)C1CCN(c2nccc(-c3ccc4c(c3)OCCO4)n2)CC1,-,-,-,-,0
COc1cc(N/N=C/c2ccc(N(C)C)cc2)ncn1,-53,0,0,0,0
CC(C)CN(C(=O)COC(=O)c1cc2c(s1)CCC2)C1CCS(=O)(=O)C1 (stereo not given),0,?,-61.8,?,?
O=C(Nc1ccccc1C(=O)O)c1ccc(CN2C(=O)c3ccccc3C2=O)cc1,0,0,-53,0,0
O=C(N/N=C/c1coc2ccccc2c1=O)c1cc(O)cc(O)c1,0,0,-54,0,0
Cc1ccc(-c2cc(-c3ccccc3)nc(NN)n2)cc1,0,0,0,0,0
O=C(O)c1cc(O)c2c(c1)C(=O)c1cccc(O)c1C2=O,0,0,-91.3,0,?
CCc1[nH]c(=S)c(C#N)c2c1CCCC2,0,0,-52,0,0
N#Cc1c(N)n(C2OC(CO)C(O)C2O)c2ncnc(N)c12 (stereo not given),-61.7,-,?,0,0
N#CCC(=O)Nc1ccc(C(=O)OCC(=O)N=c2sccn2Cc2ccccc2Cl)cc1,0,0,-53,0,?
CCN(CC)CCNC(=O)c1cc(-c2ccco2)nc2ccccc12,0,0,0,0,0
Cc1nnc(C)n1/N=C/c1cc(Br)cc(Br)c1O,0,0,-50.2,0,?
Cc1cccc(C)c1NC(=O)C(c1ccc(-c2ccccc2)cc1)n1c(=O)c(-c2ccco2)nc2ccccc21 (stereo not given),0,-,-99,-,-
CCOC(=O)c1c(C)[nH]c(C)c1C(=O)COC(=O)c1cccc(S(=O)(=O)NC)c1,0,0,0,0,0
Cc1c(C(=O)O)sc2nc(/C=C/c3ccccc3OC(F)F)[nH]c(=O)c12,0,0,-63,0,?
CCOC(=O)CSc1nc(N)c(C#N)c(-c2ccc(OC)cc2)c1C#N,0,0,-64,0,0
O=C1NC(=S)SC1=Cc1ccc(F)cc1,0,-,-71,0,0
COc1cc(F)c(S(=O)(=O)N2CCCN(S(=O)(=O)c3ccc(NC(C)=O)cc3)CC2)c(F)c1,-,-,-,-,0
C=CCN1C(=O)[C@@H](CC(=O)NCCCOC)[C@]2(C(=O)OC)CCCCC=C12,0,-,-,-,-
O=C(O)C/C(=C\c1ccc(N2CCOCC2)c([N+](=O)[O-])c1)c1nc2ccccc2s1,0,?,-54,0,?
CCc1ccc(/C=C2/SC(=S)NC2=O)cc1,0,-,-,-,-
O=C(Sc1n[nH]c(=O)[nH]c1=O)c1ccccc1,0,-,-74,0,0
SMILES,PI4K2A inh,Tb PFK block,PI5P4Ka inh,PGK inhibitor,Pin1 inhibitor
CCOC(=O)c1c(N2C(=O)Nc3cc(Cl)c(Cl)cc3N2O)sc2c1CCCCC2,0,0,?,0,53.6µM
O=S(=O)(c1sccc1Br)n1c(CN2CCOCC2)nc2ccccc21,0,-,-,-,-
Cc1ccc(C(=O)C(=O)O)cc1C,0,-,-,-,-
C=CCNC(=O)NC(=O)COC(=O)/C=C/c1cccc([N+](=O)[O-])c1,0,0,-82.6,0,0
COc1cc2c(cc1OC)C(O)=CC(=O)C2=O,0,-,-54,0,-
O=[N+]([O-])c1cc2no[n+]([O-])c2cc1N1CCCCC1,0,-,-80,0,?
COc1cc(/C=C2/SC(=S)NC2=O)ccc1OS(=O)(=O)c1ccc(C)cc1,0,0,-84.6,0,?
Cc1nc(C)c(-c2csc(Nc3ccc(F)cc3)n2)s1,0,0,0,0,0
COCCCN(C(=O)c1cc(Cl)nc2ccccc12)c1c(N)n(Cc2ccccc2)c(=O)[nH]c1=O,0,0,0,0,0
Cc1cc(C)c2c(c1)NC(C(=O)O)C1CC=CC21 (stereo not given),0,0,-79,?,?
C=CCn1c(SCC(=O)N(CC)C2CCS(=O)(=O)C2)nc2cc(C(=O)O)ccc2c1=O (stereo not given),0,0,-64,0,0
C#CCOCCOCCOCCNc1nc(N2CCN(C(=O)CCCCCCCCCCNC(=O)Cn3cc(CCCCCN)nn3)CC2)nc(N2CCN(C(=O)CCCCCCCCCCNC(=O)[C@@H](CCC(=O)O)n3cc(CCCCCN)nn3)CC2)n1,0,0,0,0,0
